# Laboratory results taken from PubChem BioAssay AID2551 (National Center for Advancing Translational Sciences (NCATS), 2010).
# The whole screen tested about 310,000 compounds, of which about 17,000 (5.5%) were called active. Roughly 11% stayed inconclusive and do not appear here. Many of the other results were omitted from the sample, so actives are more common in it than they were. Values without a mark were called inactive. The call rests on the fitted dose curve; in most records, active means well fitted inhibition curve with a large enough effect; inconclusive means small, poorly fitted or top-dose-only effect, or effect the other way; inactive means no such curve, though single readings can be large or run the other way.
# Target: Nuclear receptor ROR-gamma (Mus musculus) (UniProt P51450)
# Assay: qHTS for inhibitors of ROR gamma transcriptional activity; further: nearly all actives have a fitted effect of over 60% in size
# Conditions: Drosophila S2 Gal4-RORgamma UAS-luciferase reporter, 20 h; series mostly up to 53.6 µM; activity change, negative = inhibition: at the top concentration
# How it was run: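 Using a luciferase readout, inhibitors were identified by reduced reporter activity in Drosophila cells coexpressing a copper-inducible Gal4–ROR gamma fusion and UAS-driven Photinus luciferase, incubated 20 hr after 700 uM copper sulfate.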
# On the % scale 0 is the no-effect control and ±100 the full control effect; potency means the concentration at half of the fitted maximal effect.
# Nuclear receptor ROR-gamma (Mus musculus), sequence (P51450 whole entry, looked up): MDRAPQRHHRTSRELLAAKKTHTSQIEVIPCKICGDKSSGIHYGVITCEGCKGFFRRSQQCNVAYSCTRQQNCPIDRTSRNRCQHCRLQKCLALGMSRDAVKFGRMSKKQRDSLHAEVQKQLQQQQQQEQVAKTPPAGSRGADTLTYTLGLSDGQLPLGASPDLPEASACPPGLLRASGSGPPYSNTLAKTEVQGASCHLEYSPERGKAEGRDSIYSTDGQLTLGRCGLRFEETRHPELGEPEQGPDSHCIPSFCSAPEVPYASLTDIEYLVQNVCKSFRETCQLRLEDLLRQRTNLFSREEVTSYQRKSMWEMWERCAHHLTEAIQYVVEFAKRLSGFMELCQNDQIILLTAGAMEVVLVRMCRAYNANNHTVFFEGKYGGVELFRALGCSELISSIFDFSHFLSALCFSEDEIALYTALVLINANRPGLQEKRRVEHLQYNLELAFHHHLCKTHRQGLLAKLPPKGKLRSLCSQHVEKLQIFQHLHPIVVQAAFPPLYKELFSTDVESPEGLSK
SMILES,"activity change, negative = inhibition",Potency
CCCCC(CC(C)O)c1n[nH]c(=S)n1-c1ccccc1 (configuration not stated),2.91%,–
CC(C)[C@@H]1COC(c2cccc(C3=N[C@H](C(C)C)CO3)c2)=N1,-41.6%,–
Cc1ccn(CC(=O)N2N=C(C(F)F)CC2(O)C(F)F)n1 (configuration not stated),-2.3%,–
CCOC(=O)CNC(=O)CSc1nnc(COc2ccc(Cl)cc2)n1CC,–,7.94 µM (active)
COc1ccc(C2=NOC3(CC(=O)N(c4ccc(C)cc4)C3=O)C2)cc1 (configuration not stated),3.77%,–
Cc1cccc(OCc2ccc(C(=O)Nc3ccc(F)cc3)cc2)c1,27.9%,–
CC(C)(O)C#Cc1ccc(CN2CCC(CO)(CCc3ccccc3)CC2)cc1,1.77%,–
COc1ccc(N(CC(=O)N2CCCCCC2)S(=O)(=O)c2ccccc2)cc1,2.49%,–
C/C(=N\NC(=O)CCn1nc(C)cc1C)C(C)(C)C,–,11.2 µM (active)
Cc1cc(C)nc(-n2nc(C)cc2NC(=O)c2ccc(F)cc2F)n1,–,0.178 µM (active)
COc1ccc(CN2CC(C(=O)NCCc3ccc(Cl)cc3)CC2=O)cc1 (configuration not stated),17.2%,–
Cc1ccc(-c2nc(C)sc2CC(=O)O)cc1,-0.336%,–
O=C(c1cccc(C(=O)N2CCN(c3ccc(F)cc3)CC2)c1)N1CCN(c2ccc(F)cc2)CC1,4.17%,–
COc1cc(/C=N/NC(=O)c2ccccc2)ccc1OS(=O)(=O)c1ccccc1,-13.4%,–
O=C(O)c1ccc2c(=O)n3c(nc2c1)/C(=C/c1ccc(OC(F)F)cc1OC(F)F)CC3,2.65%,–
O=C(Nc1ccn(Cc2ccccc2)n1)c1n[nH]c([N+](=O)[O-])c1Cl,–,7.08 µM (active)
COc1cc(OC)cc(C(=O)Nc2nnc(SCC(=O)NCC3CCCO3)s2)c1 (configuration not stated),4%,–
Cc1cnc(NC(=O)c2ccc(Cl)nc2)s1,–,15.8 µM (active)
Cc1[nH]c(C)c(S(=O)(=O)N2CCN(c3cccc(C(F)(F)F)c3)CC2)c1C(=O)N1CCCCC1,-4.17%,–
CC(=O)c1cccc(NC(=O)COc2ccc(S(=O)(=O)N3CCOCC3)cc2)c1,4.94%,–
CC(C)CN(Cc1c(O)ccc2c(=O)c(-c3ccccc3)coc12)CC(C)C,27% [at 1.91 µM],–
O=C(Nc1cccc(NC(=O)c2ccc(Br)cc2)c1)c1ccccc1,-13.1%,–
N#CC(C(=O)c1ccc(S(=O)(=O)N2CCCCCC2)cc1)c1nc2ccccc2[nH]1 (configuration not stated),–,12.6 µM (active)
COc1cccc(CNC(=O)CCCC(=O)Nc2cccc([N+](=O)[O-])c2)c1,34.9%,–

SMILES,"activity change, negative = inhibition",Potency
C/C(=C\C(=O)c1ccc(Br)cc1)N1CCCCC1,-18.8%,–
O=c1[nH][nH]c(=O)c2cc(N3CCCC3)ccc12,0.847%,–
COc1ccccc1-c1sc2ccccc2c1-c1ccc(C(C)=O)cc1,11.9%,–
Cc1ccc(C(=O)CSc2ccccc2C(=O)O)cc1,–,10 µM (active)
O=C(Nc1nc2ccccc2s1)c1ccc2c(c1)OCO2,–,7.94 µM (active)
COc1ccc(N)c(OC)c1,-20.4%,–
N#C/C(=C/c1ccc(-c2ccccc2[N+](=O)[O-])o1)C(=O)NCCN1CCCCC1,0.585%,–
COc1ccc(/C=N/Nc2nc(-c3ccc(C)cc3)c(C#N)c(=O)[nH]2)cc1,20.4% [at 1.91 µM],–
COc1cccc(CNn2cn[nH]c2=S)c1OCc1ccccc1,–,2.51 µM (active)
CC1CCCN(CC(=O)Nc2cc(Cl)ccc2Oc2ccccc2)C1 (configuration not stated),4.22%,–
COC(=O)c1ccc(CNC(=O)C2CCC(=O)N(Cc3cccc(F)c3)C2)cc1 (configuration not stated),8.55%,–
Fc1cc(F)c2nc(N3CCOCC3)sc2c1,30.4%,–
Cc1ccc(SC(C)C(=O)NCc2ccc(F)cc2)cc1 (configuration not stated),-34%,–
C=CCn1c(=S)[nH]c2nc3c(cc2c1=O)COC(C)(C)C3,–,3.98 µM (active)
CCCNC(=O)CCc1c(C)nc2c(c(C)nn2-c2ccccc2)c1C,2.6%,–
COc1ccc(S(=O)(=O)N2CCOC2CNC(=O)C(=O)NCc2ccncc2)cc1OC (configuration not stated),-23.5%,–
CCc1cc(-c2n[nH]c(=S)n2CC(C)C)cs1,–,2.51 µM (active)
O=C(N/N=C/c1ccccn1)c1cccc(NC(=O)c2ccc(Cl)cc2)c1,-27.8%,–
CS(=O)(=O)Nc1cccc(C2=NN(C(=O)c3cccc(F)c3)C(c3cccs3)C2)c1 (configuration not stated),15.3%,–
O=C1N=C(N2CCCC2)S/C1=C\c1cccc(Br)c1,26.8%,–
Cc1ccc(CS(=O)(=O)CCC(=O)NCc2ccc(F)cc2)cc1,13.8%,–
Cc1cc(=O)n2nc(N3CCC(C(=O)Nc4c(F)c(F)c(F)c(F)c4F)CC3)sc2n1,8.27%,–
O=C(CN(C(=O)c1csnn1)c1cccc(Cl)c1)NC1CCCC1,0.687%,–
Cc1ccccc1C(=O)Nc1ccc(N2CCCCCC2)cc1,14.4%,–

SMILES,"activity change, negative = inhibition",Potency
O=C(CNC(=O)c1ccccc1)NCC(=O)OCc1ccc(Cl)cc1,5.95%,–
O=C(Nc1cccc(-c2nc3ccccc3[nH]2)c1)c1ccc(C(=O)Nc2cccc(-c3nc4ccccc4[nH]3)c2)cc1,–,2 µM (active)
CN(CC(=O)Nc1c(Cl)cccc1Cl)C(=O)CNC(=O)C1CCCCC1,6.57%,–
O=C(Nc1cccc(-n2cnnn2)c1)c1cccnc1,12.2%,–
Cc1ccccc1OCC(=O)Nc1nnc(S(=O)(=O)N2CCCC2)s1,14.6%,–
CC(=O)NCCc1ccc(S(=O)(=O)Nc2ccc(C)c(S(=O)(=O)N3CCOCC3)c2)cc1,-14.7%,–
Cc1coc(C)c1C(=O)CC1(O)C(=O)N(C)c2ccc(Cl)cc21 (configuration not stated),12.2%,–
O=C(CSc1nc2ccccc2s1)Nc1ccc(C(=O)O)cc1,12.8%,–
Cc1cccc(NC(=O)c2cccc(C(F)(F)F)c2)c1,21%,–
Cc1cccc(-c2nc(CS(=O)CC(=O)NC(C)CCc3ccccc3)c(C)o2)c1 (configuration not stated),43.4%,–
O=C1CCCCN1CCCC(=O)N1CCCC(Nc2ccc(F)cc2)C1 (configuration not stated),-0.309%,–
CC(C)(C)c1ccc(C(=O)N2CCN(CCNC(=O)C(=O)Nc3ccc(F)cc3)CC2)cc1,42.6%,–
CC(C)c1ccc(NC(=O)Cn2ncc3ccccc32)cc1,26.2%,–
Cc1ccc(NC(=S)NC2CCCC2)cc1,–,3.55 µM (active)
COc1ccc(C(C)NC(=O)C2CCCC2)cc1 (configuration not stated),3.72%,–
Cn1c(=O)c2c(nc(NCc3ccccc3)n2CC(N)=O)n(C)c1=O,13.7%,–
O=C1C(=O)N(CCCN2CCOCC2)C(c2ccc([N+](=O)[O-])cc2)/C1=C(\O)c1ccc2c(c1)OCCO2 (configuration not stated),-5.32%,–
Fc1ccc(-c2ccc(NCCN3CCOCC3)nn2)cc1,20%,–
CCN(CC)S(=O)(=O)c1ccc(N2CC(C(=O)NCc3cccnc3)CC2=O)cc1 (configuration not stated),28.3%,–
COc1ccccc1-c1nnc(SCC(=O)Nc2cc(C)on2)o1,-33%,–
O=C(Nc1cccc(-c2cscn2)c1)C1CCN(Cc2ccsc2)CC1,5.59%,–
COc1ccc2[nH]c(=O)c(C3c4cc(OC)c(OC)cc4CCN3C(=O)c3ccco3)cc2c1 (configuration not stated),-0.908%,–
CC/C(=N\NC(=O)c1ccccc1Cl)c1ccc(Br)s1,–,11.2 µM (active)
COC(=O)c1ccc(CN2CCC(CO)(Cc3ccc(OC)cc3)CC2)cc1,4.46%,–
